Measurements published in PubChem BioAssay.
The source made the active and inactive calls.

Experiments:
[1] = tested on: Wnt5a (protein binding on small-molecule microarray); assay: Wnt5a binders on small-molecule microarray, primary screen, biophysical, 635/667 nm fluorescence (AID 1142); conditions: 635 nm fluorescence, higher = more signal;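 note: fluorescence read at 667 nm with signal to noise per printed feature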
[2] = cell viability in Huh7 cells, primary screen, cytotoxicity control for HCV replication inhibitor project, CellTiter-Glo luminescence, basal, 48 h (AID 1143); conditions: Huh7 HCV replicon, higher = more signal, called active from +8 up or from −8 down;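 note: Huh7 hepatoma cells carrying a hepatitis C replication reporter with no stimulus; test concentration not given here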
[3] = CREB reporter modulators without forskolin, primary screen, cell-based, PC12, CRE-LacZ reporter, unstimulated (AID 1145); conditions: no forskolin, luminescence, 4.5 h, higher = more signal, called active from +8 up or from −8 down
[4] = CREB reporter modulators under forskolin, primary screen, cell-based, PC12, CRE-LacZ reporter, forskolin-stimulated (AID 1146); conditions: luminescence, 4.5 h, higher = more signal, called active from +8 up or from −8 down;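 note: PC12 cells with 6xCRE LacZ reporter stimulated by forskolin 10 µM; beta-galactosidase reporter signal reflecting CREB driven transcription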
[5] = target: Streptavidin (Streptomyces avidinii) (UniProt P22629); assay: streptavidin binders on small-molecule microarray, primary screen, artefact control for SMM compound annotation, biophysical, 635/667 nm fluorescence (AID 1147); conditions: streptavidin binding, higher = more signal;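 note: signal reflects streptavidin binding to arrayed compounds as a control protein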
[6] = small-molecule binders of probe aInhba, primary screen, biochemical, small-molecule microarray, 635/667 nm fluorescence (AID 1148); conditions: higher = more signal;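 note: score merges 667nm spot fluorescence with signal-to-noise for antibody binding to printed compounds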
Torsin-1A (Homo sapiens) [7] = target: Torsin-1A (Homo sapiens) (UniProt O14656); assay: torsin A binders from cell lysate, primary screen, small-molecule microarray, wild-type, 635/667 nm (AID 1149); conditions: COS7 hTOR1A-WT lysate, 635 nm fluorescence, higher = more signal
Torsin-1A (Homo sapiens) [8] = target: Torsin-1A (Homo sapiens) (UniProt O14656); assay: small-molecule binders of mutant TOR1A in lysate, primary screen, cell lysate, small-molecule microarray, COS7 lysate, 635/667 nm fluorescence (AID 1150); conditions: COS7 hTOR1A mutant lysate, 635 nm fluorescence, higher = more signal;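 note: score pools 667 nm emission and signal to noise measuring lysate protein binding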
[9] = tested on: Sonic hedgehog protein (Shh); assay: small-molecule binders of Shh protein, primary screen, biochemical, small-molecule microarray, 635/667 nm fluorescence (AID 1151); conditions: small-molecule microarray binding, 635 nm fluorescence; higher = more signal;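 note: Shh protein binding to compounds spotted on small-molecule microarray slides; score combines spot fluorescence intensity with signal-to-noise across triplicate slides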
[10] = E. coli DRC41 culture turbidity changes, primary screen, E. coli filamentation inducer project, strain DRC41, OD650, 48 h (AID 1152);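 note: E. coli MC1000 strain DRC41 lacking acrAB efflux pump and sulA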; conditions: E. coli DRC41 (acrAB sulA), higher = more signal, called active from +8 up or from −8 down
[11] = small-molecule binders of probe aLefty1, primary screen, biochemical, small-molecule microarray, 635/667 nm fluorescence (AID 1153); conditions: higher = more signal;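 note: score merges spot fluorescence with signal-to-noise ratio from the scanned slide images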
[12] = PSAC antagonists in infected red cells, primary screen, cell-based, P. falciparum Indochina, OD700, 1 h (AID 1154); conditions: P. falciparum Indochina infected RBC osmotic lysis, higher = more signal, called active from +8 up or from −8 down
[13] = PSAC antagonists in infected red cells, primary screen, cell-based, P. falciparum Indochina, OD700, 2 h (AID 1155);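 note: lysis reports solute entry through the parasite surface anion channel PSAC; channel blockers reduce lysis of infected cells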; conditions: P. falciparum Indochina infected erythrocytes, osmotic lysis OD700; higher = more signal, called active from +8 up or from −8 down
[14] = osmotic lysis modulators in infected erythrocytes, primary screen, PSAC antagonist project, cell-based, P. falciparum Indochina, OD700, 3 h (AID 1156); conditions: higher = more signal, called active from +8 up or from −8 down
[15] = PSAC antagonists in infected red cells, primary screen, cell-based, P. falciparum Indochina, OD700, 18 h (AID 1157); conditions: P. falciparum Indochina infected erythrocytes, osmotic lysis OD700, 18 h; higher = more signal, called active from +8 up or from −8 down
[16] = modulators of S6 phosphorylation in cells, primary screen, cell-based, A549, cytoblot, luminescence, serum-stimulated (AID 1158); conditions: A549 phospho-S6 cytoblot, 5 h, higher = more signal;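 note: serum-stimulated A549 lung adenocarcinoma cells; signal is phosphorylated S6 detected by cytoblot immunostaining with HRP secondary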
[17] = target: NADPH oxidase 2 (Homo sapiens) (UniProt P04839); assay: NOX2-dependent H2O2 signal modulators, primary screen, NOX inhibitor project, cell-based, HEK293-NOX2, PMA-stimulated, Amplex Red fluorescence (AID 1159); conditions: 45 min, higher = more signal, called active from +8 up or from −8 down; note: test concentration not given here
[18] = target: NADPH oxidase 4 (Homo sapiens) (UniProt Q9NPH5); assay: NOX4-dependent H2O2 signal modulators, primary screen, NOX inhibitor project, cell-based, HEK293-NOX4, tetracycline-induced, Amplex Red fluorescence (AID 1160); conditions: 45 min, higher = more signal, called active from +8 up or from −8 down
[19] = target: NADPH oxidase 5 (Homo sapiens) (UniProt Q96PH1); assay: NOX5-dependent H2O2 signal modulators, primary screen, NOX inhibitor project, cell-based, HEK293-NOX5, Amplex Red fluorescence (AID 1161); conditions: HEK293-NOX5, ionomycin, 45 min, higher = more signal
[20] = A549 cell viability effects, profiling panel, calcein-AM fluorescence, 48 h, basal (AID 1162); conditions: higher = more signal; note: test concentration not given here

NADPH oxidase 2 (Homo sapiens), sequence (P04839 whole entry, looked up): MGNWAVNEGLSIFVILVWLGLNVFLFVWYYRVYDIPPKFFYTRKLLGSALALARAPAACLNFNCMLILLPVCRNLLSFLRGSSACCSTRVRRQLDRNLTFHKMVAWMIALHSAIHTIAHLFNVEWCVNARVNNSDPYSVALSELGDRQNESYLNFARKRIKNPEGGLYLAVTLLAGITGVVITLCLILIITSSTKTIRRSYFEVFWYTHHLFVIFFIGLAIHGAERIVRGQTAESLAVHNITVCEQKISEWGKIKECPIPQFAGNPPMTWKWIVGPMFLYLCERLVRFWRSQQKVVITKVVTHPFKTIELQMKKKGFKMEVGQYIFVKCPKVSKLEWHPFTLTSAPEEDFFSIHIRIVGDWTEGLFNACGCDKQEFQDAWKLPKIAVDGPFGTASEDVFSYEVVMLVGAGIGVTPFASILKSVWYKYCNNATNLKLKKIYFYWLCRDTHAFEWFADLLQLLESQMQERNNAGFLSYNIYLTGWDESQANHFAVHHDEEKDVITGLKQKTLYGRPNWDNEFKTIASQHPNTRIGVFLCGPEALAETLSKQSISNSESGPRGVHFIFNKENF
NADPH oxidase 4 (Homo sapiens), sequence (Q9NPH5 whole entry, looked up): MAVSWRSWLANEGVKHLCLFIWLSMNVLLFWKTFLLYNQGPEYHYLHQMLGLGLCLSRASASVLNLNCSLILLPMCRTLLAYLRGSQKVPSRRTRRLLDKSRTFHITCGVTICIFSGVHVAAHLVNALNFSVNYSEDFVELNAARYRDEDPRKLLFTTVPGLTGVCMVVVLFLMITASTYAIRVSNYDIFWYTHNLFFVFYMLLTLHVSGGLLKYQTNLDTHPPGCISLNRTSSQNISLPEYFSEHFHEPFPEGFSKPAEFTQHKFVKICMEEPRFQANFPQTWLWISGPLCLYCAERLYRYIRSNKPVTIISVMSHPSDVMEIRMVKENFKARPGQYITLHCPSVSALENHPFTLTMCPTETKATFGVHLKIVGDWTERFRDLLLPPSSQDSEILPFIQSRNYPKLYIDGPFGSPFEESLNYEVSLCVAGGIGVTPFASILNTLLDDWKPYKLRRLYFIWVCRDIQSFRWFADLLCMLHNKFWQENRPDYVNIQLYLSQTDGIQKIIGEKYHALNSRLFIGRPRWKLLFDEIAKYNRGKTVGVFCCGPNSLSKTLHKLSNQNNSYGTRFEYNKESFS
NADPH oxidase 5 (Homo sapiens), sequence (Q96PH1 whole entry, looked up): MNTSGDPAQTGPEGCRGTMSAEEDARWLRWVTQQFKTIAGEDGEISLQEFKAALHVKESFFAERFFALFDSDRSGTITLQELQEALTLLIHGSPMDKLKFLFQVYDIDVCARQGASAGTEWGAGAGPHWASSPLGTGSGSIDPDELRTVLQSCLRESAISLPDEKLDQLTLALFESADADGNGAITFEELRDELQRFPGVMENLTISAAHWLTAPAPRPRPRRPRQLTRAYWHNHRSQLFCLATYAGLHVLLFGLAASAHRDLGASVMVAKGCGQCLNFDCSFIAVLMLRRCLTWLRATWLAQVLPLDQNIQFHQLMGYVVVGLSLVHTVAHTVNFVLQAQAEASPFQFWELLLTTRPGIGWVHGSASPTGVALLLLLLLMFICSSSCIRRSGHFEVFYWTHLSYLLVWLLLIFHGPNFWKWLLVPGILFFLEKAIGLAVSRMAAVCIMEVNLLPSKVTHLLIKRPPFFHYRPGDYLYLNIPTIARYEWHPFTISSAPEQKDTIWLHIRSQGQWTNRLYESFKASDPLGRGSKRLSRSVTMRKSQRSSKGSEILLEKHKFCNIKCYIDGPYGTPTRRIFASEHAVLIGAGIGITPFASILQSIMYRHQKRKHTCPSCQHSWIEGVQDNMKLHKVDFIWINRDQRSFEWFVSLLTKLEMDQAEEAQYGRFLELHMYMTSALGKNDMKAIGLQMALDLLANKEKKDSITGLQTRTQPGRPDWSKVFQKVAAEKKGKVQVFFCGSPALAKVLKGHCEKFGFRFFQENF
Streptavidin (Streptomyces avidinii), sequence (P22629 whole entry, looked up): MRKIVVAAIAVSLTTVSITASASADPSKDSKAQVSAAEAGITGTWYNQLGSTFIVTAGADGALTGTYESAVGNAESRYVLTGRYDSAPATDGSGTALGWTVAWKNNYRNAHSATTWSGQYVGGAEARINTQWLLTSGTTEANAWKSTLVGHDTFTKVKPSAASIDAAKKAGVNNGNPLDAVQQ
Torsin-1A (Homo sapiens), sequence (O14656 whole entry, looked up): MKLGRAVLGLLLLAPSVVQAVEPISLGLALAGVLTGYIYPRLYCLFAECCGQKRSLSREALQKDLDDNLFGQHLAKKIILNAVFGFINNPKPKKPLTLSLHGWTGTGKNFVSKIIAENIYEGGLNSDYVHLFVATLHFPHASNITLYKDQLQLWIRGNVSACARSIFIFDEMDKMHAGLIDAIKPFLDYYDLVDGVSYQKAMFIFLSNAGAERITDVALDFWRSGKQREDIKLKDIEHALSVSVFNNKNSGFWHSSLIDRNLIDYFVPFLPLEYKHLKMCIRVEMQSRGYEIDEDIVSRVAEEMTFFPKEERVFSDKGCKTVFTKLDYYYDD

Structure (SMILES) | composite z-score [1] | z-score [2] | z-score [3] | z-score [4] | composite z-score [5] | composite z-score [6] | composite z-score (Torsin-1A (Homo sapiens) [7]) | composite z-score (Torsin-1A (Homo sapiens) [8]) | composite z-score [9] | z-score [10] | composite z-score [11] | z-score [12] | z-score [13] | z-score [14] | z-score [15] | z-score [16] | z-score [17] | z-score [18] | z-score [19] | z-score [20]
COC(=O)C(CC#Cc1ccc2c(c1)[C@]1(C(=O)N2)[C@H](c2ccccc2OCCO)N2[C@H](c3ccccc3)[C@H](c3ccccc3)OC(=O)[C@H]2[C@@H]1C(=O)N1CCCCCCC1)C(=O)OC | 2.33 | -2.45 (inactive) | 0.212 (inactive) | -0.706 (inactive) | 3.71 | 2.15 | 2.87 | 3.23 | 1.32 | 1.02 (inactive) | 2.82 | 0.867 (inactive) | 0.71 (inactive) | 0.776 (inactive) | 0.51 (inactive) | 0.67 | 0.797 (inactive) | 0.68 (inactive) | 2.04 | 0.447
COCCOC(=O)N1C(=O)[C@@]2(c3cc(C#CCNC(N)=O)ccc31)[C@H](c1ccccc1OCCO)N1[C@H](c3ccccc3)[C@H](c3ccccc3)OC(=O)[C@H]1[C@@H]2C(=O)Nc1nc2ccccc2s1 | 0.141 | -0.949 (inactive) | 0.0653 (inactive) | 0.178 (inactive) | 0.789 | 0.061 | 0.196 | 0.287 | 0.312 | 2.56 (inactive) | 0.0943 | 2.23 (inactive) | -0.226 (inactive) | 0.653 (inactive) | -0.809 (inactive) | 1.87 | 1.85 (inactive) | 1.5 (inactive) | 1.25 | 0.323
COc1ccc(C#Cc2ccc3c(c2)[C@]2(C(=O)N3)[C@H](c3ccc(O)cc3)N3[C@H](c4ccccc4)[C@H](c4ccccc4)OC(=O)[C@H]3[C@@H]2C(=O)N2CCN(c3ncccn3)CC2)cc1 | 0.167 | -1.76 (inactive) | 0.478 (inactive) | 0.708 (inactive) | 1.13 | 0.18 | 0.246 | 0.923 | 0.262 | 1.77 (inactive) | 0.312 | 1.28 (inactive) | 0.22 (inactive) | 1.19 (inactive) | 0.564 (inactive) | 0.26 | 0.393 (inactive) | 0.0458 (inactive) | 1.21 | 0.214
C=C(/C(=C/C[C@H](OC(C)=O)c1cccc(OCCO)c1)c1cc(C(=O)OC)ccc1OC)C(C)C | -0.0431 | -0.802 (inactive) | 11.7 (active) | -1.02 (inactive) | -0.948 | -0.128 | -0.0282 | -0.193 | 0.237 | 1.81 (inactive) | -0.191 | 6.36 (inactive) | 1.29 (inactive) | 2.46 (inactive) | 0.576 (inactive) | -0.228 | 2.19 (inactive) | 1.84 (inactive) | -1.06 | 1.75
COc1c(C)cc(-c2cc3c(c(CCc4ccccc4)n2)[Si](C(C)C)(C(C)C)OC3)cc1C | -0.0652 | 0.236 (inactive) | 0.12 (inactive) | -0.867 (inactive) | -0.0683 | 0.0659 | 0.367 | 0.362 | 0.981 | 2.56 (inactive) | 0.112 | 1.18 (inactive) | -0.803 (inactive) | -0.428 (inactive) | -1.57 (inactive) | 0.663 | 0.726 (inactive) | 0.907 (inactive) | -0.11 | 0.483
O=C(NCc1ccccc1)[C@@H]1c2ccccc2C(=O)N(Cc2ccccc2Cl)[C@H]1c1ccc(CO)cc1 | 0.531 | -1.32 (inactive) | -0.152 (inactive) | -0.918 (inactive) | 0.527 | -0.119 | 1.1 | 0.759 | 1.54 | 2.17 (inactive) | 0.139 | 1.79 (inactive) | -0.576 (inactive) | -0.0527 (inactive) | -1.17 (inactive) | 0.894 | -0.932 (inactive) | 0.992 (inactive) | -0.544 | 0.703
COCCOC(=O)N1C(=O)[C@@]2(c3cc(C#CCCO)ccc31)[C@H](c1ccccc1OCCO)N1[C@H](c3ccccc3)[C@H](c3ccccc3)OC(=O)[C@H]1[C@@H]2C(=O)NC[C@H](O)c1ccccc1 | 0.142 | -4.1 (inactive) | 1.42 (inactive) | -1.44 (inactive) | 0.506 | 0.209 | 1.94 | 0.552 | 1.56 | 2.96 (inactive) | -0.0222 | 3.88 (inactive) | 0.965 (inactive) | 0.673 (inactive) | 0.442 (inactive) | 2.31 | 1.59 (inactive) | 1.52 (inactive) | -0.0153 | 2.07
C=CCN1C(=O)[C@@]2(O[C@@H](CCn3cc(CCO)nn3)[C@H]([Si](C)(C)c3ccc(OC)cc3)[C@H]2C)c2cc(N3C(=O)c4cccc5cccc3c45)ccc21 | 0.662 | -7.17 (inactive) | 37.8 (active) | -3.77 (inactive) | 0.854 | 0.0377 | 0.311 | 0.615 | 0.802 | 2.05 (inactive) | 0.0318 | 16.4 (active) | 3.97 (inactive) | -0.551 (inactive) | 1.5 (inactive) | 0.905 | 0.576 (inactive) | 1.11 (inactive) | -0.148 | -4.11
C=CC[C@]1(C(=O)N(C)C)N=C(c2ccc(OCCCO)cc2)O[C@H]1c1ccccc1CN=[N+]=[N-] | 0.508 | -1.79 (inactive) | 2.8 (inactive) | -1.16 (inactive) | 1.39 | 0.0388 | 0.581 | 1.1 | 0.0463 | 1.19 (inactive) | -0.237 | 11.8 (active) | 1.47 (inactive) | 2.63 (inactive) | 0.817 (inactive) | 0.434 | 1.23 (inactive) | 0.653 (inactive) | -1.25 | 0.937
